Measurements: PubChem BioAssay (Tox21)
“And” between values parts separate entries of the source, which are not always exact repeats. Equal entries are not always repeated. Where a structure was tested more than once in an assay, its records may differ in their call. The source made the active and inactive calls. Where a call stands in place of a potency, no number is given. Unless noted, calls come from the whole dose curve; as a rule, active = well fitted curve in the direction sought with a large enough effect in the repeat runs; inconclusive = weak or mixed curves; inactive = no such curve, though single readings can be large; an effect the other way counts as inactive or inconclusive.

How the values were obtained:
[1] = qHTS assay to identify small molecule antagonists of the thyroid receptor (TR) signaling pathway - cell viability counter screen (AID 743064); note: nearly all actives have a fitted effect of over 50% in size; note: potency is the fitted concentration of half-maximal effect
How it was run: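 GH3.TRE-Luc rat pituitary cells dosed after 4 hr plating, co-stimulated with T3 at 1 nM final, incubated 23.5 h at 37 C. Viability measured in the same wells by CellTiter-Fluor fluorescence after 30 min further at 37 C.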

[2] = test system: thyroid hormone receptor (rat, GH3 cells); test: qHTS assay to identify small molecule agonists of the thyroid receptor (TR) signaling pathway (AID 743066; calls by dose curve)
[3] = biological target: Estrogen receptor (Homo sapiens) (UniProt P03372); test: qHTS assay to identify small molecule antagonists of the estrogen receptor alpha (ER-alpha) signaling pathway (AID 743069; active = well fitted curve in the direction sought with a large enough effect in the signal ratio in the repeat runs, not every such curve was filed as active; inconclusive = weak or mixed curves, or effect the other way; inactive = no such curve, though single readings can be large or run the other way; the % refers to the signal ratio; note: potency is the fitted concentration of half-maximal effect)
Chain of Estrogen receptor (Homo sapiens) (P03372 whole entry, looked up): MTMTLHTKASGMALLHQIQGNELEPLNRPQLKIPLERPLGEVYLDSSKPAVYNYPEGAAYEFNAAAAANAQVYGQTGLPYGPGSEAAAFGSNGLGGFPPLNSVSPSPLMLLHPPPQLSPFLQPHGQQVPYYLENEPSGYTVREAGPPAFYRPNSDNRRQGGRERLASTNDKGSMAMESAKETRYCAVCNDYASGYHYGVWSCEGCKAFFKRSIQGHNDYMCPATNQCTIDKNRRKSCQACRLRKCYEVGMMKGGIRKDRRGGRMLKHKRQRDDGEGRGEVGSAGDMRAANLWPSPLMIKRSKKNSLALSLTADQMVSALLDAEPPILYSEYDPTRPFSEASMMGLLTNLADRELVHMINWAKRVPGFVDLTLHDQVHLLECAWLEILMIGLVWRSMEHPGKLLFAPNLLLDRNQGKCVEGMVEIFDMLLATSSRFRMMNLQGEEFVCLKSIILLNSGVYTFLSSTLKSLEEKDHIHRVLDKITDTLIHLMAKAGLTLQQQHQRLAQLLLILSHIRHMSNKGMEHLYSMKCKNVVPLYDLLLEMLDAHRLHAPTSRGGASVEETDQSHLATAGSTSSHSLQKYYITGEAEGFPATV
How it was run: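 A 17beta-estradiol challenge was applied right after compound transfer to ER-alpha-UAS-bla HEK293 cells previously kept in charcoal-stripped serum. Plates stood 18 hr at 37C and 5% CO2; fluorescence was read following 2 hr FRET substrate loading at room temperature.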

[4] = qHTS assay to identify small molecule antagonists of the estrogen receptor alpha (ER-alpha) signaling pathway - cell viability counter screen (AID 743074; calls by dose curve;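 note: HEK293 cells carrying ER-alpha-UAS-bla reporter stimulated with 17beta-estradiol; nearly all actives have a fitted effect of over 45% in size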; note: potency is the fitted concentration of half-maximal effect)
[5] = biological target: Estrogen receptor (Homo sapiens) (UniProt P03372); test: qHTS assay to identify small molecule agonists of the estrogen receptor alpha (ER-alpha) signaling pathway (AID 743075; calls by dose curve;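 note: HEK293 GripTite cells with ER-alpha and UAS-driven beta-lactamase reporter; potency is the fitted concentration of half-maximal effect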)
[6] = biological target: Estrogen receptor (Homo sapiens) (UniProt P03372); test: qHTS assay to identify small molecule agonists of the estrogen receptor alpha (ER-alpha) signaling pathway using the BG1 cell line (AID 743079); details: BG1Luc4E2 cells, ERE-luciferase agonist, 22 h; activation: at 70.3 µM (top of the series) unless noted; note: potency is the fitted concentration of half-maximal effect; nearly all actives have a fitted effect of over 20% in size
[7] = qHTS assay to identify small molecule antagonists of the estrogen receptor alpha (ER-alpha) signaling pathway using the BG1 cell line - cell viability counter screen (AID 743081);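 note: compound given together with 17beta-estradiol as the ER stimulus; nearly all actives have a fitted effect of over 45% in size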; note: potency is the fitted concentration of half-maximal effect
[8] = biological target: Aromatase (Homo sapiens) (UniProt P11511); test: qHTS assay to identify aromatase inhibitors (AID 743083); note: nearly all actives have a fitted effect of over 55% in size; note: potency is the fitted concentration of half-maximal effect
Chain of Aromatase (Homo sapiens) (P11511 whole entry, looked up): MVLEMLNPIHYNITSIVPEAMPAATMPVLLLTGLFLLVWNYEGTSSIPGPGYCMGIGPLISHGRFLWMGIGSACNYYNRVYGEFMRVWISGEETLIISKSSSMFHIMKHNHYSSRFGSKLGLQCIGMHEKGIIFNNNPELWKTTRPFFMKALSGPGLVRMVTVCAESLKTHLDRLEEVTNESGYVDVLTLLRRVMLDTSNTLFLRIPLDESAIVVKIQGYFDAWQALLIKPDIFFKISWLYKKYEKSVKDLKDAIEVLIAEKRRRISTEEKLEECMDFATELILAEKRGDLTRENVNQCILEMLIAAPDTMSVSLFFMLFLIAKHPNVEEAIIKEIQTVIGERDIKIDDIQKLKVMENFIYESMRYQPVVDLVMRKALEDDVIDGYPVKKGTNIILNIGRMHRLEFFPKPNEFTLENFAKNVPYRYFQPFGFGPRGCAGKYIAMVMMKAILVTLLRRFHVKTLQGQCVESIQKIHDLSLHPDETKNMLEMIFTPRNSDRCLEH

[9] = qHTS assay to identify aromatase inhibitors - cell viability counter screen (AID 743084);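 note: cells stimulated with testosterone during compound exposure; nearly all actives have a fitted effect of over 55% in size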; note: potency is the fitted concentration of half-maximal effect
[10] = biological target: Aryl hydrocarbon receptor (Homo sapiens) (UniProt P35869); test: qHTS assay to identify small molecule that activate the aryl hydrocarbon receptor (AhR) signaling pathway (AID 743085);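 note: HG2L7.5c1 human HepG2 liver cells with stably integrated DRE-driven firefly reporter; nearly all actives have a fitted effect of over 15% in size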
Chain of Aryl hydrocarbon receptor (Homo sapiens) (P35869 whole entry, looked up): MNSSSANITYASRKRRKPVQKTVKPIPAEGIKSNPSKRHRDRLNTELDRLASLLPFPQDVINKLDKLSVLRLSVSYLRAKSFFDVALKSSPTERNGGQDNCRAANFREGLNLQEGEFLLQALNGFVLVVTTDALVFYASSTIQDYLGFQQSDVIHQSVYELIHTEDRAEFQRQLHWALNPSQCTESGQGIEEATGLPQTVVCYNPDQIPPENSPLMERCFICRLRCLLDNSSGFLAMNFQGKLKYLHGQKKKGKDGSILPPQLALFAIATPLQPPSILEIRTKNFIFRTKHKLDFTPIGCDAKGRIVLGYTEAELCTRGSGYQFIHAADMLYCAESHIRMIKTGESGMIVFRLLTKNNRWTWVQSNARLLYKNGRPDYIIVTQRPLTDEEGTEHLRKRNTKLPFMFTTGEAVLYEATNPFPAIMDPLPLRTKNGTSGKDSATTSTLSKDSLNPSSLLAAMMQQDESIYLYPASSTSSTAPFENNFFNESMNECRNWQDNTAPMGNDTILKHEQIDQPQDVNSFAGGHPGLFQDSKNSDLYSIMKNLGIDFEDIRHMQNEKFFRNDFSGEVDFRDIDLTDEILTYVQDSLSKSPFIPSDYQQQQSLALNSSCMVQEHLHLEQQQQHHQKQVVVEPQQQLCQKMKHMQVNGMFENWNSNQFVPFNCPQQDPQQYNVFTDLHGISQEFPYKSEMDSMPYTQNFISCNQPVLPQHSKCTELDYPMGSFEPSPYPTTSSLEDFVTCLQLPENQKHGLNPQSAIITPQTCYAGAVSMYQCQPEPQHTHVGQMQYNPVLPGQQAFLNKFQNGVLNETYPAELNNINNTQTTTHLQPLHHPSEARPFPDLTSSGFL
How it was run: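 HepG2 cells stably carrying a 20-DRE firefly luciferase reporter (HG2L7.5c1) treated with compound for 24 hr at 37C. Luciferase read by ONE-Glo luminescence, with CellTiter-Fluor viability read first.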

[11] = biological target: Peroxisome proliferator-activated receptor gamma (Homo sapiens) (UniProt P37231); test: qHTS assay to identify small molecule agonists of the peroxisome proliferator-activated receptor gamma (PPARg) signaling pathway (AID 743094; active = well fitted activation curve with a large enough effect in the signal ratio in the repeat runs, not every such curve was filed as active; inconclusive = weak or mixed curves, or effect the other way; inactive = no such curve, though single readings can be large or run the other way; the % refers to the signal ratio)
Chain of Peroxisome proliferator-activated receptor gamma (Homo sapiens) (P37231 whole entry, looked up): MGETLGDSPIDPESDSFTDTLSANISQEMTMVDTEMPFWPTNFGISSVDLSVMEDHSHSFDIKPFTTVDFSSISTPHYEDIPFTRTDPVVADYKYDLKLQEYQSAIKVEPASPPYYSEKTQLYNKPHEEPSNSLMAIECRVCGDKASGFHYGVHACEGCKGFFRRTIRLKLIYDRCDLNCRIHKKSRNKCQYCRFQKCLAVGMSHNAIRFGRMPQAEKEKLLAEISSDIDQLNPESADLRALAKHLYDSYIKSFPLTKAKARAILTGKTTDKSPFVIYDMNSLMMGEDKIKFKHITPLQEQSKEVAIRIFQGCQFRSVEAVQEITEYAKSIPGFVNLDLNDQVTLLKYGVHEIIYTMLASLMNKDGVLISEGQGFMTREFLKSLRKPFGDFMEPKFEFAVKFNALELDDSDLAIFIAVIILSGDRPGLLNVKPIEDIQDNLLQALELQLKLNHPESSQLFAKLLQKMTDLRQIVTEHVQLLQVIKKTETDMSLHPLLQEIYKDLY
How it was run: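 Fluorescence-based beta-lactamase readout in HEK293H PPARg UAS-bla cells after 17 h compound exposure (37C) and 1 h B/G FRET substrate incubation at room temperature.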

[12] = biological target: Peroxisome proliferator-activated receptor gamma (Homo sapiens) (UniProt P37231); test: qHTS assay to identify small molecule antagonists of the peroxisome proliferator-activated receptor gamma (PPARg) signaling pathway (AID 743191; calls by dose curve; note: nearly all actives have a fitted effect of over 30% in size)
How it was run: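 GeneBLAzer PPARg UAS-bla HEK293H cells carrying a UAS-driven beta-lactamase reporter were plated at 3000 cells/well, preincubated 5 h at 37C, then given compound for 17 h at 37C; LiveBLAzer B/G FRET substrate was read after 1 h at room temperature.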

[13] = qHTS assay for small molecule agonists of the antioxidant response element (ARE) signaling pathway - cell viability counter screen (AID 743203; calls by dose curve; note: nearly all actives have a fitted effect of over 55% in size; note: potency is the fitted concentration of half-maximal effect)
How it was run: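 Parallel cytotoxicity read-out for the ARE-bla screen: HepG2 reporter cells, 16 hrs with compounds, then CellTiter-Glo luminescence.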

[14] = qHTS assay for small molecule activators of the heat shock response signaling pathway - cell viability counter screen (AID 743209); note: nearly all actives have a fitted effect of over 50% in size; note: potency is the fitted concentration of half-maximal effect
How it was run: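 To flag cytotoxic compounds, HSE-bla HeLa cells plated at 1500 cells/well were dosed for 5 h at 37 C, followed by the reporter FRET read and then CellTiter-Glo, with luminescence recorded 30 min after reagent addition.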

[15] = qHTS assay for small molecule activators of the heat shock response signaling pathway (AID 743210; active = well fitted activation curve with a large enough effect in the signal ratio in the repeat runs, with a control signal flat, not every such curve was filed as active; inconclusive = weak or mixed curves; the % refers to the signal ratio)
How it was run: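 Heat shock element–beta-lactamase HeLa reporter cells; qHTS with compounds for 5 h at 37 C; detection by FRET substrate fluorescence after 2.5 h at RT.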

[16] = qHTS assay to identify small molecule antagonists of the thyroid receptor (TR) signaling pathway (AID 743065); note: nearly all actives have a fitted effect of over 55% in size; note: potency is the fitted concentration of half-maximal effect
How it was run: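 GH3.TRE-Luc rat pituitary cells carrying two TR response elements driving luciferase were plated for 4 h, given compound plus 1 nM T3 (final), and incubated 23.5 h at 37 C. ONE-Glo luminescence measured reporter inhibition; CellTiter-Fluor fluorescence tracked cytotoxicity.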

[17] = qHTS assay to identify small molecule that activate the aryl hydrocarbon receptor (AhR) signaling pathway - cell viability counter screen (AID 743086); note: nearly all actives have a fitted effect of over 45% in size; note: potency is the fitted concentration of half-maximal effect
How it was run: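 HepG2-AhR-luc (HG2L7.5c1) cells, 4000/well, were preincubated 5 h at 37C, exposed to compound in qHTS format for 24 hr at 37C, then given CellTiter-Fluor for 30 min; viability was read as fluorescence in the reporter wells.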

[18] = qHTS assay to identify small molecule antagonists of the peroxisome proliferator-activated receptor gamma (PPARg) signaling pathway - cell viability counter screen (AID 743194); details: Potency: co-treated with 50 nM rosiglitazone unless noted; note: nearly all actives have a fitted effect of over 55% in size; note: potency is the fitted concentration of half-maximal effect
How it was run: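 PPARg-UAS-bla HEK293H cells were plated, rested 5 h at 37 C, then treated with compounds plus rosiglitazone (50 nM final) for 17 h at 37 C; viability was then read by CellTiter-Glo luminescence after 30 min at room temperature.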

[19] = qHTS assay for small molecule agonists of the antioxidant response element (ARE) signaling pathway (AID 743202; active = well fitted activation curve with a large enough effect in the signal ratio in the repeat runs, not every such curve was filed as active; inconclusive = weak or mixed curves, or effect the other way; inactive = no such curve, though single readings can be large or run the other way; the % refers to the signal ratio)
How it was run: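 Following a 16 h, 37 C exposure of reporter HepG2 cells (ARE-driven beta-lactamase, 2,000 cells/well) to compounds, FRET substrate was applied for 2 h at room temperature and fluorescence intensity recorded.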

[20] = qHTS assay to identify small molecule antagonists of the estrogen receptor alpha (ER-alpha) signaling pathway using the BG1 cell line (AID 743080; calls by dose curve;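 note: BG1 cells stimulated with 17beta-estradiol alongside compound; potency is the fitted concentration of half-maximal effect; nearly all actives have a fitted effect of over 25% in size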)
How it was run: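 Luciferase inhibition measured with ONE-Glo after 30 min at RT in BG1Luc4E2 cells given test compounds and 17beta-estradiol for 21.5 h at 37 C; CellTiter-Fluor viability read in the same wells beforehand.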

**Q.** Which results are given for `CC(C)(c1ccccc1)c1ccc(O)cc1`?
**A.** Potency [1]: 48.2 µM (active) and 61.1 µM (active); Potency [2]: inactive; Potency [3]: 24.3 µM [inhibitor] (active); Potency [4]: inactive; Potency [5]: 4.33 µM [inconclusive] (active) and 3.89 µM [inconclusive] (active); Potency [6]: 1.08 µM (active) and 686 nM (active); Potency [7]: inactive; Potency [8]: 30.4 µM (active) and 30.6 µM (active); Potency [9]: 48.2 µM (active); Potency [10]: inactive; Potency [11]: inactive; Potency [12]: inactive; Potency [13]: 60.6 µM (active); Potency [14]: inactive; Potency [15]: inactive

**Q.** Which Potency [1] does the source give for `CC(O)CN(CC(C)O)CC(C)O` (stereo not given) here?
**A.** The Potency was “inactive”.

**Q.** What about the Potency [16] of the same molecule?
**A.** The Potency was “inactive”.

**Q.** What about the Potency [2] of the same molecule?
**A.** Its Potency is “inactive”.

**Q.** What about the Potency [4] of the same molecule?
**A.** Its Potency is “inactive”.

**Q.** And the Potency [7]?
**A.** Its Potency is “inactive”.

**Q.** What about the Potency [8] of the same molecule?
**A.** The Potency was “inactive”.

**Q.** And the Potency [9]?
**A.** Its Potency is “inactive”.

**Q.** What about the Potency [17] of the same molecule?
**A.** The Potency was “inactive”.

**Q.** And the Potency [18]?
**A.** The Potency was “inactive”.

**Q.** What about the Potency [19] of the same molecule?
**A.** The Potency was “inactive”.

**Q.** And the Potency [13]?
**A.** The Potency was “inactive”.

**Q.** And the Potency [14]?
**A.** The Potency was “inactive”.

**Q.** And the Potency [15]?
**A.** The Potency was “inactive”.

**Q.** Which results are given for `CCC[CH2][Sn]([Cl])([CH2]CCC)[CH2]CCC`?
**A.** Potency [1]: 307 nM (active) and 386 nM (active); Potency [16]: 194 nM (active) and 273 nM (active); Potency [4]: 693 nM (active) and 1.55 µM (active); Potency [20]: 274 nM (active) and 486 nM (active); Potency [7]: 2.74 µM (active) and 1.72 µM (active); Potency [8]: 2.74 µM (active) and 2.17 µM (active); Potency [9]: 1.54 µM (active) and 3.06 µM (active); Potency [10]: inactive; Potency [17]: 2.17 µM (active) and 3.44 µM (active); Potency [18]: 1.38 µM (active) and 1.1 µM (active); Potency [13]: 771 nM (active) and 1.09 µM (active); Potency [14]: 1.74 µM (active) and 2.75 µM (active)

**Q.** What does the source list for `Oc1ccc(Cl)cc1Cc1ccccc1`?
**A.** Potency [1]: 48.6 µM (active) and 36.7 µM (active); Potency [16]: 54.5 µM (active) and 43.3 µM (active); Potency [2]: inactive; Potency [4]: inactive and 49 µM (active) and 12.4 µM (active); Potency [7]: inactive; Potency [8]: 27.3 µM (active) and 30.9 µM (active); Potency [9]: inactive and 30.6 µM (active) and 49.2 µM (active); Potency [10]: inactive; Potency [17]: inactive; Potency [14]: 54.9 µM (active) and 45.4 µM (active) and inactive
